Data taken from publication PMC7862700, “An all-to-all approach to the identification of sequence-specific readers for epigenetic DNA modifications on cytosine”.

Tests used:
Experiment in all cases: DAPPL (digital affinity profiling via proximity ligation, sequencing); 10 mM Tris-HCl pH 7.5, 50 mM NaCl, 1 mM DTT, 4% glycerol, room temperature, 30 min; GST-TFs on glutathione beads, 16-mer random dsDNA library, 0.1% formaldehyde crosslink after washing; high values mean tight binding
FEV = target: T1, FEV (Homo sapiens, UniProt Q99581 1-238); conditions: protein: recombinant; tags: N-terminal GST; dsDNA, one strand shown
T1 sequence: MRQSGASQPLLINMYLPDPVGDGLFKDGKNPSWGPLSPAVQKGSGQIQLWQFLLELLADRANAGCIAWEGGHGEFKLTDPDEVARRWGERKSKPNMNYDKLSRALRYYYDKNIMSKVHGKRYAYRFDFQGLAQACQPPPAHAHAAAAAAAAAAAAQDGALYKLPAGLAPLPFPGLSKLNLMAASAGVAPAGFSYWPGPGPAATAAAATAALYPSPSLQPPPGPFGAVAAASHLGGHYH
How it was run: (§1)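 Yeast served to express human transcription factors as GST fusions, which were then captured on glutathione beads and labelled with DNA barcodes. Pooled with a tag-only sample, they were incubated with 200 nmole of a 16-mer random double-stranded DNA library for 30 min at room temperature in Tris/NaCl/DTT/glycerol buffer, washed, crosslinked with 0.1% formaldehyde, ligated by proximity, amplified by PCR and sequenced. Dividing each hexamer's read frequency for a factor by its frequency for the tag-only sample gives the binding signal.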

ETV5 = ETV5 (Homo sapiens, UniProt P41161 1-510); conditions: protein: recombinant; tags: N-terminal GST; dsDNA, one strand shown
How it was run: as §1

HSF1 = HSF1 (Homo sapiens, UniProt Q00613 1-529); conditions: protein: recombinant; tags: N-terminal GST; chain copies: 3; dsDNA, one strand shown
How it was run: as §1

SPIC = target: T2, SPIC (Homo sapiens, UniProt Q8N5J4 1-248); conditions: protein: recombinant; tags: N-terminal GST; dsDNA, one strand shown
T2 sequence: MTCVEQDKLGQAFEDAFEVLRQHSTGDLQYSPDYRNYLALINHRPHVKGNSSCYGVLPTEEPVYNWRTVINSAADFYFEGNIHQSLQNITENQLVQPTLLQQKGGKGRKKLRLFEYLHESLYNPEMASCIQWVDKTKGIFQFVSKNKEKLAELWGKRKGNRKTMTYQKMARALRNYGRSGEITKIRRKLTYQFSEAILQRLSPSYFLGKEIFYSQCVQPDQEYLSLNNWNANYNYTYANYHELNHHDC
How it was run: as §1

ELF4 = ELF4 (Homo sapiens, UniProt Q99607 1-663); conditions: protein: recombinant; tags: N-terminal GST; dsDNA, one strand shown
How it was run: as §1

ELK4 = target: T3, ELK4 (Homo sapiens, UniProt P28324-2 1-405); conditions: protein: recombinant; tags: N-terminal GST; dsDNA, one strand shown
T3 sequence: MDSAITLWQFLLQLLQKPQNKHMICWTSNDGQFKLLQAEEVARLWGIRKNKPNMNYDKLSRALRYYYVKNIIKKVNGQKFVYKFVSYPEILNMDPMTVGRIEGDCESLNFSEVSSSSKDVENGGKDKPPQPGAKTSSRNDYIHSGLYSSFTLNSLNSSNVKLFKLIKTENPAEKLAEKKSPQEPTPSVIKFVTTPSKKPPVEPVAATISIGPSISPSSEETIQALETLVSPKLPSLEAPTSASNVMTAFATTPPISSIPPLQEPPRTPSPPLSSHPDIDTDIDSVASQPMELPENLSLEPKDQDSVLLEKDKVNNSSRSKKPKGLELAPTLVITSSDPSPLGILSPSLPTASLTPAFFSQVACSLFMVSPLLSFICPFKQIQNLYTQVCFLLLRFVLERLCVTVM
How it was run: as §1

ETV2 = target: T4, ETV2 (Homo sapiens, UniProt O00321 1-342); conditions: protein: recombinant; tags: N-terminal GST; dsDNA, one strand shown
T4 sequence: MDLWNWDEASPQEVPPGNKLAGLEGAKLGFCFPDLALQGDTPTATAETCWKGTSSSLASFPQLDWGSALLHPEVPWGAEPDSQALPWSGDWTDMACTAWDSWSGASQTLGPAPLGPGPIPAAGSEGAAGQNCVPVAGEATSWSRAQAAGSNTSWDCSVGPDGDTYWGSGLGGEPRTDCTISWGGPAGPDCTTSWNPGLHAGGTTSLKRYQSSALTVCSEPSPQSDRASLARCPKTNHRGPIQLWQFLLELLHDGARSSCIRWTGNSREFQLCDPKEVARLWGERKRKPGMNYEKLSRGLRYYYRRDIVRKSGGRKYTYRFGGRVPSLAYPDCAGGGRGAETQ
How it was run: as §1

ELF3 = target: T5, ELF3 (Homo sapiens, UniProt P78545 1-371); conditions: protein: recombinant; tags: N-terminal GST; dsDNA, one strand shown
T5 sequence: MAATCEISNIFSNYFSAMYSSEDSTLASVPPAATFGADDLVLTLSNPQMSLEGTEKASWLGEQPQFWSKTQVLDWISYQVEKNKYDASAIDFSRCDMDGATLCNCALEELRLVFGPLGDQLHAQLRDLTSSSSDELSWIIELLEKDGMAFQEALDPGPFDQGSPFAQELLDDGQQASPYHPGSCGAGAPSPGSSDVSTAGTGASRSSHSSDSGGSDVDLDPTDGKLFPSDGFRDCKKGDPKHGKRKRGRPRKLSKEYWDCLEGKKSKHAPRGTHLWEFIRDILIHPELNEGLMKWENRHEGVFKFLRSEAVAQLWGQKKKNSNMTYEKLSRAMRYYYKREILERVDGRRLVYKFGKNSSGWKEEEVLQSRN
How it was run: as §1

CRX = CRX (Homo sapiens, UniProt O43186 1-299); conditions: protein: recombinant; tags: N-terminal GST; dsDNA, one strand shown
How it was run: as §1

ETV1 = ETV1 (Homo sapiens, UniProt P50549 1-477); conditions: protein: recombinant; tags: N-terminal GST; dsDNA, one strand shown
How it was run: as §1

ERF = target: T6, ERF (Homo sapiens, UniProt P50548 1-548); conditions: protein: recombinant; tags: N-terminal GST; dsDNA, one strand shown
T6 sequence: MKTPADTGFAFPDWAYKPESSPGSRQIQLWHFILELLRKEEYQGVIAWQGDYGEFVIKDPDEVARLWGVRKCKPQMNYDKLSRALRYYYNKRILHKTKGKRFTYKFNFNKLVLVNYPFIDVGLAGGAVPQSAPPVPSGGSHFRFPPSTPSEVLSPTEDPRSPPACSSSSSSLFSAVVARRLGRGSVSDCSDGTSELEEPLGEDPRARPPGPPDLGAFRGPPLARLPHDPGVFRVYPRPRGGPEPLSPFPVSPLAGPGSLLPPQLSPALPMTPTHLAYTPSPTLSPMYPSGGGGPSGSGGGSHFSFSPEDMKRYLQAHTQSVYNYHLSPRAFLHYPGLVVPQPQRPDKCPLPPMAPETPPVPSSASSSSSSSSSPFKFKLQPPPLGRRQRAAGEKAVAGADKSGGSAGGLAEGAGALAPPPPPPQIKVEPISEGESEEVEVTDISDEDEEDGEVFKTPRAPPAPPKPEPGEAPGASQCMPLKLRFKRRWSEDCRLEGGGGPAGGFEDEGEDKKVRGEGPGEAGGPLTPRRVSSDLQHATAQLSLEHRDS
How it was run: as §1

ETV3L = target: T7, ETV3L (Homo sapiens, UniProt Q6ZN32 1-361); conditions: protein: recombinant; tags: N-terminal GST; dsDNA, one strand shown
T7 sequence: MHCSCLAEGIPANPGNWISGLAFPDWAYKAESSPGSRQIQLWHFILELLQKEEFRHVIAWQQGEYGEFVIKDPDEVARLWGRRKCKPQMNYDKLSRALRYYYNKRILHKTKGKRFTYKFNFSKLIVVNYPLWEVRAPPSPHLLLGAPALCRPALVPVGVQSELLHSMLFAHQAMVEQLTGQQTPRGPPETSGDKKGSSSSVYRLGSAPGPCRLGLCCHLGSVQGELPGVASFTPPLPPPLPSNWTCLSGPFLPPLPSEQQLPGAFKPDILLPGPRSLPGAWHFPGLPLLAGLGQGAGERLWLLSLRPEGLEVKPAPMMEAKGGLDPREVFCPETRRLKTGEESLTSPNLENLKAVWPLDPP
How it was run: as §1

ETS2 = target: T8, ETS2 (Homo sapiens, UniProt P15036 1-469); conditions: protein: recombinant; tags: N-terminal GST; dsDNA, one strand shown
T8 sequence: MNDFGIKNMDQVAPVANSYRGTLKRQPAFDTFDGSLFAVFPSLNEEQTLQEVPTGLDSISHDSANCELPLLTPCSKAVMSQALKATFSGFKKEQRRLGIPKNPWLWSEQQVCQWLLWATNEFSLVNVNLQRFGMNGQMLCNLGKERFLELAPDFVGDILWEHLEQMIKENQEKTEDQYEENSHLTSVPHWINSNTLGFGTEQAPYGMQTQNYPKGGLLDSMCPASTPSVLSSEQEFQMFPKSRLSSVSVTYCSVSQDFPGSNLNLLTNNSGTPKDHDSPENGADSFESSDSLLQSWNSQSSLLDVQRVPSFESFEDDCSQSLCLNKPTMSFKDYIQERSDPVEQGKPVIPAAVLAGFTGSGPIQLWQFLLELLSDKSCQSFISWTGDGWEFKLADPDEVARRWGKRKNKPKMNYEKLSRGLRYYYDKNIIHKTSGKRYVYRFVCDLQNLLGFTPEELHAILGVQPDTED
How it was run: as §1

SPDEF = target: T9, SPDEF (Homo sapiens, UniProt O95238 1-335); conditions: protein: recombinant; tags: N-terminal GST; dsDNA, one strand shown
T9 sequence: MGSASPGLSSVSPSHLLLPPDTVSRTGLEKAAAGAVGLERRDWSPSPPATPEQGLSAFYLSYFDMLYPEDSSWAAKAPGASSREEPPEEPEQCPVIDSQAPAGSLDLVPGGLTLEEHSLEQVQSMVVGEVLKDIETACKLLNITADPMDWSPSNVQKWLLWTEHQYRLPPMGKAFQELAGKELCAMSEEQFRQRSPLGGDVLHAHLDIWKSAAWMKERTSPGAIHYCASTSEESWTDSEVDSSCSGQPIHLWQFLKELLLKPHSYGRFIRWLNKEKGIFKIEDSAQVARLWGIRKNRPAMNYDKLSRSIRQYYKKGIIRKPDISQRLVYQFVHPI
How it was run: as §1

ETV7 = target: T10, ETV7 (Homo sapiens, UniProt Q9Y603 1-341); conditions: protein: recombinant; tags: N-terminal GST; dsDNA, one strand shown
T10 sequence: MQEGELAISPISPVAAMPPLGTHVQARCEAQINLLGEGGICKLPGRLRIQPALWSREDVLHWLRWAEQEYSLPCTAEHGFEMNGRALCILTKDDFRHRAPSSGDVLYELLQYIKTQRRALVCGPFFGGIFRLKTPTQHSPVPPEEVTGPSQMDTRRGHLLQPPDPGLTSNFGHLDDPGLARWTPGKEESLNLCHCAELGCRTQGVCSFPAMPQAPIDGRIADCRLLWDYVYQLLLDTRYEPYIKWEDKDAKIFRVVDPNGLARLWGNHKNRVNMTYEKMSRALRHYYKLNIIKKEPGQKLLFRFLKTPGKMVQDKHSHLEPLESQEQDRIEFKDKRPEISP
How it was run: as §1

ELF5 = target: T11, ELF5 (Homo sapiens, UniProt Q9UKW6-2 1-255); conditions: protein: recombinant; tags: N-terminal GST; dsDNA, one strand shown
T11 sequence: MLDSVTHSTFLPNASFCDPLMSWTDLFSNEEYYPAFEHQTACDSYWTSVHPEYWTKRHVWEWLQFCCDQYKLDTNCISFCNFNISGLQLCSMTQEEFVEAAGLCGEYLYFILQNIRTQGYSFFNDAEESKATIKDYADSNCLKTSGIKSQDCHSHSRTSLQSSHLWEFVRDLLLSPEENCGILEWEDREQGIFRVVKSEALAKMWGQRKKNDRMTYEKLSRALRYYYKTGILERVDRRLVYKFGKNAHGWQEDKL
How it was run: as §1

ETV3 = target: T12, ETV3 (Homo sapiens, UniProt P41162-2 1-143); conditions: protein: recombinant; tags: N-terminal GST; dsDNA, one strand shown
T12 sequence: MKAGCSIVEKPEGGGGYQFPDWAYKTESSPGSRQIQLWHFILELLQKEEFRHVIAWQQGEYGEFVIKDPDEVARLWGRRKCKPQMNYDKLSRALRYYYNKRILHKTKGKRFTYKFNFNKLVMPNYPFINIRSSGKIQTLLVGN
How it was run: as §1

ETV6 = ETV6 (Homo sapiens, UniProt P41212 1-452); conditions: protein: recombinant; tags: N-terminal GST; dsDNA, one strand shown
How it was run: as §1

Sequence of ETV6 (P41212 whole entry): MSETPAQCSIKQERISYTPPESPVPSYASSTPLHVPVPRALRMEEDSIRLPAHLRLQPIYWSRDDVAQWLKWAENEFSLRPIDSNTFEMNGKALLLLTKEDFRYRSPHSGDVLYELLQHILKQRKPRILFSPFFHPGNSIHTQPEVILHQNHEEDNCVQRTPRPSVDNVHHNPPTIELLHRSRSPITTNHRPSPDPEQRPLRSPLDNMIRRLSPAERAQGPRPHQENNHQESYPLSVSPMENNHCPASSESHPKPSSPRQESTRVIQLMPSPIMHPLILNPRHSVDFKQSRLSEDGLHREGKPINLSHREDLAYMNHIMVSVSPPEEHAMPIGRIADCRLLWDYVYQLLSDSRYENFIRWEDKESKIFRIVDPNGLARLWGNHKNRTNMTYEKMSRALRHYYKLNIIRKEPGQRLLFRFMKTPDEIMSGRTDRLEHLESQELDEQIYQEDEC
Sequence of ETV5 (P41161 whole entry): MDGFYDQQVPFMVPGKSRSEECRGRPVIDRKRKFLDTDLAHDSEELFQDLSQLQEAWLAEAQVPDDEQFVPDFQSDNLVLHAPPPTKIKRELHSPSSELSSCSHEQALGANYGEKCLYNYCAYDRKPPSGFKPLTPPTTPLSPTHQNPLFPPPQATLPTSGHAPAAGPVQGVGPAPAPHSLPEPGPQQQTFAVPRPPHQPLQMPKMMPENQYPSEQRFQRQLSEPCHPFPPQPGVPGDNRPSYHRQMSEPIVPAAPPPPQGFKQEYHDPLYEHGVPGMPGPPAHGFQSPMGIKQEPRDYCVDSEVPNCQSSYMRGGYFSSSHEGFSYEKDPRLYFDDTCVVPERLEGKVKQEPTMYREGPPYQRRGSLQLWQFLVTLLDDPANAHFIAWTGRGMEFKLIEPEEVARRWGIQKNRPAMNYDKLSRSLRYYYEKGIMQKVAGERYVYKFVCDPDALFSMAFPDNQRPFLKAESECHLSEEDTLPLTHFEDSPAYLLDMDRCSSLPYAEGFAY
Sequence of CRX (O43186 whole entry): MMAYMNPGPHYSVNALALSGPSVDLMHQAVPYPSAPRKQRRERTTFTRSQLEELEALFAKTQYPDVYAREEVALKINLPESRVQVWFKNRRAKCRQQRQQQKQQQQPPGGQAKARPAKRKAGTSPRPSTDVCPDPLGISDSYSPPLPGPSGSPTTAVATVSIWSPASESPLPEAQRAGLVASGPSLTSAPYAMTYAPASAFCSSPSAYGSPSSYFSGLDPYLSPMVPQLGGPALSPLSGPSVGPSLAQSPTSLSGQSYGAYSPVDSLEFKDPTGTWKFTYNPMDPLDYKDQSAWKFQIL
Sequence of ELF4 (Q99607 whole entry): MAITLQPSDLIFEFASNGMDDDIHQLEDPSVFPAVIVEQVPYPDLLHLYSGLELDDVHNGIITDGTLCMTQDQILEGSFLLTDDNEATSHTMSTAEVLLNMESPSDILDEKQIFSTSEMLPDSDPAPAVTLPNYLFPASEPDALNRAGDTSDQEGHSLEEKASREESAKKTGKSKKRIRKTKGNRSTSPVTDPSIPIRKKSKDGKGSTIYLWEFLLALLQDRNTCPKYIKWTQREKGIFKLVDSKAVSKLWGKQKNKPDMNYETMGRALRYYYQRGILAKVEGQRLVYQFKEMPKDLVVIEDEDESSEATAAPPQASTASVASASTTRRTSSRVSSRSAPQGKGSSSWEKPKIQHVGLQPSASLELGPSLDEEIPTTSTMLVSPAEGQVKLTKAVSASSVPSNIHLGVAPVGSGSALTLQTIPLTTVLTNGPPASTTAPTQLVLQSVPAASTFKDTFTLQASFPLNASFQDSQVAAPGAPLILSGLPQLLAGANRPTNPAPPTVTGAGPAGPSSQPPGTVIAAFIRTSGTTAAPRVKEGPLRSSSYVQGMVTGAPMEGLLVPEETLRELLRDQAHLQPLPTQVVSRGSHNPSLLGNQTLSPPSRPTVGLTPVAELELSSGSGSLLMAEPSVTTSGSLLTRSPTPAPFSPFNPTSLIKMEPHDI
Sequence of HSF1 (Q00613 whole entry): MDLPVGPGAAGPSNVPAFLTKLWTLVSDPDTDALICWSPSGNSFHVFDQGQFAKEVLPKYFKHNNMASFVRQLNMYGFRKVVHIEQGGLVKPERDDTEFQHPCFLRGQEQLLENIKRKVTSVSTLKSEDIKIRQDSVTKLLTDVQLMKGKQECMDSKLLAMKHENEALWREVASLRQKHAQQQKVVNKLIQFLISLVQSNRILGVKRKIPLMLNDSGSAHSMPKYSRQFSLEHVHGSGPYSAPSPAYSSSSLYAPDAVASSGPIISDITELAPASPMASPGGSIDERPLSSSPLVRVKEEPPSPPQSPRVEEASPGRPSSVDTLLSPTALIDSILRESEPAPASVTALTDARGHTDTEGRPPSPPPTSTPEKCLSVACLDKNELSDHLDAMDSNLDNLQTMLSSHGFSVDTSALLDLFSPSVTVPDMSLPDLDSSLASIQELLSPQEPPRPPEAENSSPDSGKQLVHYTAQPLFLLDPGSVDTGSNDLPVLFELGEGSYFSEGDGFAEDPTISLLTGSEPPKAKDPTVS
Sequence of ETV1 (P50549 whole entry): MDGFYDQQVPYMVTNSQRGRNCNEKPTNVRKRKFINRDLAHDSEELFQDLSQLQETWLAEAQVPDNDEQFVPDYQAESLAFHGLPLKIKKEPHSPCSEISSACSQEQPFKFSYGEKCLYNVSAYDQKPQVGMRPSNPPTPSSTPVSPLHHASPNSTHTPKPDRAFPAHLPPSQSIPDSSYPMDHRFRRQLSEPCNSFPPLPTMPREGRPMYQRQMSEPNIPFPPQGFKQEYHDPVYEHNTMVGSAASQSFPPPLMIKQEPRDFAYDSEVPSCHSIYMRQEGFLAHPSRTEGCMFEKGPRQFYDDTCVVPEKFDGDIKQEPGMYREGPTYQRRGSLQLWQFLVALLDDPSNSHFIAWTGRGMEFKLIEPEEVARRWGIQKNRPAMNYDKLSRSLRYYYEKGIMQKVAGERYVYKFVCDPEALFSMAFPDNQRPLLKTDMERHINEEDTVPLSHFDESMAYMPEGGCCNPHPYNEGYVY

## TTTGTT
FEV
  binding signal: 1.19 fold enrichment (6-mer frequency, TF over GST control)
ETV5
  binding signal: 1.25 fold enrichment (6-mer frequency, TF over GST control)
HSF1
  binding signal: 1.3 fold enrichment (6-mer frequency, TF over GST control)
SPIC
  binding signal: 1.29 fold enrichment (6-mer frequency, TF over GST control)
ELF4
  binding signal: 1.3 fold enrichment (6-mer frequency, TF over GST control)
ELK4
  binding signal: 1.46 fold enrichment (6-mer frequency, TF over GST control)
ETV2
  binding signal: 1.33 fold enrichment (6-mer frequency, TF over GST control)
ELF3
  binding signal: 1.35 fold enrichment (6-mer frequency, TF over GST control)
CRX
  binding signal: 1.46 fold enrichment (6-mer frequency, TF over GST control)
ETV1
  binding signal: 1.25 fold enrichment (6-mer frequency, TF over GST control)
ERF
  binding signal: 1.29 fold enrichment (6-mer frequency, TF over GST control)
ETV3L
  binding signal: 1.27 fold enrichment (6-mer frequency, TF over GST control)
ETS2
  binding signal: 1.26 fold enrichment (6-mer frequency, TF over GST control)
SPDEF
  binding signal: 1.33 fold enrichment (6-mer frequency, TF over GST control)
ETV7
  binding signal: 1.18 fold enrichment (6-mer frequency, TF over GST control)
ELF5
  binding signal: 1.27 fold enrichment (6-mer frequency, TF over GST control)
ETV3
  binding signal: 1.34 fold enrichment (6-mer frequency, TF over GST control)
ETV6
  binding signal: 1.34 fold enrichment (6-mer frequency, TF over GST control)
